Measurements: the supplement of paper PMC6555819

Each sequence was assayed on RARb homodimer (NR concentration 270 nM) (assay: PBM binding z-score (relative to random genomic background probes); higher = stronger binding; sequences stand for … in GC…GCGATTGACAGCGTAGAATGAAGG).
Summary of the method: (§1)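 Scanned fluorescence from custom Agilent 4×180K protein-binding microarrays was regression-normalized. Binding z-scores use random background probes as reference. Ligand-free nuclear receptor dimers were incubated on the arrays for 1 h and detected with antibodies against each partner (one per run).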

Sequence	PBM binding z-score
CCTAGCAGGCCAGGGGCACTCAAGCATTTCGCTT	-0.0718
ATCTCTAGGTAAGGTTCAGTGAAAGATCGATAGA	0.959
ATAGAAAGGTCGAGGTGAGTATAGAGAAAGGGAA	2.6
GCATATAGGTAATACAAGGGGAAAGTCCGATTGT	-0.0469
CCTACTTGGTCAGGAGGTCACACACCGGATATGA	4.48
CGTCCAAGGTCCTAGGAGGTCAGTGAAGACAGAT	2.93
AATACAGGGTCATCGTCGGCCAGAGTACGCACAG	3.96
CAGCGTAGGTCAGGGCCAGTATAGGAGGAACGTT	2.49
CAAACTAGGTCACGATAGGTCAAAGTCGAATGAC	4.88
AGAACGAGGGCACGCTGAGTTCATAGCAGAGTAG	2.79
ATATGTAGGGTATCGGGTCATTCAGTTTGCGCAT	2.99
TCATATAGGTAAACGGTGAAAGTCGGTGTGGTAA	0.301
TCGAGTAGGTTAGGGGCATACAGAATGGCGTCGA	0.759
TAGCCTAGGTCATTCAGGGGACAGTATAGAAAGC	3.89
TCAGACAGGTGAAGGTACCTCAGGTACGCAGTCG	0.421
CCTACTAGGCCATTCAGAGGTCATTGATCATATG	4.46
ATATGTAGGTTACATCCGGGTCGTTCAGGCTATG	1.5
TCTTGTAGATCAGAAGGTTAAGAAAGCTGGCCAA	1.17
TGATATAGGTAAAGGTGAAAGTCGAACGATATGA	1.61
ACTAGCAGGCCAAGGGTCACTCTAGATTAGTCCG	3.64

Sequence	PBM binding z-score
GGAACGAGGCCAAAGTTGATAGCATCTGTCGACG	0.373
CGAACTAGGTCATTGACAGGAGAGTGAATAGTAA	2.29
TAGCCTAGGTCATTCAGGGGCCTGTATAGAAAGC	2.65
TGTTGTAGATCAAGCAGGTTAAGAAAGCCTGAGT	0.0369
CCGACTGGGGCAAGGTTACCCTAACGCACAGCCA	1.51
TCGAGTAGGTTACCACTGGGGCATTCAGCTTTCT	0.339
TATACAGGGTCAAAGGCTAGAGTACGAATGTCGA	3.57
TCATATAGGTAAATGCTAGGTAAAAGTCCGATCT	0.193
GGTACGAGGGCAAGTTGATAGCAGAGTTTGATGG	1.72
TCATATAGGTAAATGCTAGGTGAAAGTGCGATCT	0.752
AATACAGGGTCATCGTAGACCAGAGTACGCACAG	3.31
TATCCAGGGTCAAAGGCCAGAGTACGAATGTCGA	3.6
CCTACTGGGCCATCAGATCATTGATATCAACGTT	-0.087
CGTCCAAGGTCAAGGTCCGTGAAAGAGACTCGAA	4.19
TCGAGTAGGTTACCGATGGGGCATTCAGCTTTCT	0.462
TCATATAGGTAAAGGGTGAAAGTCGGTGTGGTAA	1.59
CAAACTTGGTCACCGGAAGGTCAAAGTCCGCATG	4.11
TCTATTAGTTGATTAGGGCAACTGAAACAGCGGA	0.795
CAAATTAGGTCAAGGTCAAAGTCGGTTTGTGCCA	5.11

Each sequence was assayed on RARg:RXRa (NR concentration 270 nM, RXRa partner concentration 90 nM) in the same assay as above.
Summary of the method: as §1

Sequence	PBM binding z-score
CCTAGCAGGCCAGGGGCACTCAAGCATTTCGCTT	-0.38
ATCTCTAGGTAAGGTTCAGTGAAAGATCGATAGA	0.973
ATAGAAAGGTCGAGGTGAGTATAGAGAAAGGGAA	4.22
GCATATAGGTAATACAAGGGGAAAGTCCGATTGT	0.247
CCTACTTGGTCAGGAGGTCACACACCGGATATGA	4.98
CGTCCAAGGTCCTAGGAGGTCAGTGAAGACAGAT	2.53
AATACAGGGTCATCGTCGGCCAGAGTACGCACAG	5.6
CAGCGTAGGTCAGGGCCAGTATAGGAGGAACGTT	3.4
CAAACTAGGTCACGATAGGTCAAAGTCGAATGAC	6.44
AGAACGAGGGCACGCTGAGTTCATAGCAGAGTAG	4.31
ATATGTAGGGTATCGGGTCATTCAGTTTGCGCAT	2.43
TCATATAGGTAAACGGTGAAAGTCGGTGTGGTAA	0.178
TCGAGTAGGTTAGGGGCATACAGAATGGCGTCGA	0.546
TAGCCTAGGTCATTCAGGGGACAGTATAGAAAGC	6.43
TCAGACAGGTGAAGGTACCTCAGGTACGCAGTCG	0.412
CCTACTAGGCCATTCAGAGGTCATTGATCATATG	4.99
ATATGTAGGTTACATCCGGGTCGTTCAGGCTATG	1.78
TCTTGTAGATCAGAAGGTTAAGAAAGCTGGCCAA	0.818
TGATATAGGTAAAGGTGAAAGTCGAACGATATGA	1.55
ACTAGCAGGCCAAGGGTCACTCTAGATTAGTCCG	3.81

Sequence	PBM binding z-score
GGAACGAGGCCAAAGTTGATAGCATCTGTCGACG	0.787
CGAACTAGGTCATTGACAGGAGAGTGAATAGTAA	3.65
TAGCCTAGGTCATTCAGGGGCCTGTATAGAAAGC	4.31
TGTTGTAGATCAAGCAGGTTAAGAAAGCCTGAGT	-0.0637
CCGACTGGGGCAAGGTTACCCTAACGCACAGCCA	0.945
TCGAGTAGGTTACCACTGGGGCATTCAGCTTTCT	0.939
TATACAGGGTCAAAGGCTAGAGTACGAATGTCGA	5.5
TCATATAGGTAAATGCTAGGTAAAAGTCCGATCT	0.567
GGTACGAGGGCAAGTTGATAGCAGAGTTTGATGG	1.74
TCATATAGGTAAATGCTAGGTGAAAGTGCGATCT	0.609
AATACAGGGTCATCGTAGACCAGAGTACGCACAG	5.66
TATCCAGGGTCAAAGGCCAGAGTACGAATGTCGA	5.88
CCTACTGGGCCATCAGATCATTGATATCAACGTT	0.0829
CGTCCAAGGTCAAGGTCCGTGAAAGAGACTCGAA	6.16
TCGAGTAGGTTACCGATGGGGCATTCAGCTTTCT	1.47
TCATATAGGTAAAGGGTGAAAGTCGGTGTGGTAA	1.09
CAAACTTGGTCACCGGAAGGTCAAAGTCCGCATG	5.35
TCTATTAGTTGATTAGGGCAACTGAAACAGCGGA	0.45
CAAATTAGGTCAAGGTCAAAGTCGGTTTGTGCCA	6.43
